From PubChem BioAssay (NCATS)
Records with an inconclusive call do not appear. Active and inactive are the calls of the source. Unless noted, calls follow the shape of the dose curve; as a rule, active = well fitted curve in either direction with a large enough effect (not every such curve was filed as active); inconclusive = small, poorly fitted or top-dose-only effect, or another doubt; inactive = flat fitted curve, though single readings scatter.

Columns and labels:
[1] = target: Lysosomal acid glucosylceramidase (Homo sapiens) (UniProt P04062); assay: Glucocerebrosidase-p2 (AID 348; in the data active = potency below about 10 µM; also: potency is read from the fitted curve at half-maximal effect); conditions: purified GBA, blue fluorogenic substrate, 40 min
Chain of Lysosomal acid glucosylceramidase (Homo sapiens) (P04062 whole entry, looked up): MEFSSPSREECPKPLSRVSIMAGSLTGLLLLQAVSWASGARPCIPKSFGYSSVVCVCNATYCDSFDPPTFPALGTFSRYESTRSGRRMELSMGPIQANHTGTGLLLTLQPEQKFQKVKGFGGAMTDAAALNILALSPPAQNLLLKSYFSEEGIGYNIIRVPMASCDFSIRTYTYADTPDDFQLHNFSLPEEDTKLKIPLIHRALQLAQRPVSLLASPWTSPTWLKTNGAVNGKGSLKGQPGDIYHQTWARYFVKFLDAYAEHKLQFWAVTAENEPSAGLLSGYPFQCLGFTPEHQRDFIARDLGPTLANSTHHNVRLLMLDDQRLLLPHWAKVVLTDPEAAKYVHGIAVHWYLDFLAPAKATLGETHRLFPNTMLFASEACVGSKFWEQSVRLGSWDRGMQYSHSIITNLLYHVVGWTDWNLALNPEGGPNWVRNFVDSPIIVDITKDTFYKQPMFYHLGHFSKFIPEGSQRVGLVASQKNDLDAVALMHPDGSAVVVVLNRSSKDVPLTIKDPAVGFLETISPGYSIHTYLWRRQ
Outline: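 Normal human glucocerebrosidase (0.2 nM) with blue fluorogenic substrate (80 uM final) in citrate/phosphate pH 5.9 with 10mM sodium taurocholate, 0.01% tween-20; 40 min RT, NaOH/glycine stop; fluorescence Ex 365/Em 440; AC50 from a titration from 0.6 nM upwards.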

[2] = AP1 Signaling Pathway (AID 357); conditions: ME-180 AP-1-bla reporter, EGF-induced, beta-lactamase ratio, 5 h; at 7.69 µM (top of the series) unless noted;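 also: ME-180 reporter cells stimulated with EGF at its EC50 level; % is scaled to controls: 0 for no effect and ±100 for the full control effect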
Outline: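 Modulation of EGF-driven AP-1 transcription was assessed with a beta-lactamase reporter in ME-180 cells. Compound and EC50 EGF were co-incubated 5 hours at 37 °C before 2.5-hour CCF4 loading at room temperature and dual-emission reading.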

[3] = target: Cytochrome P450 1A2 (Homo sapiens) (UniProt P05177); assay: p450-cyp1a2 (AID 410; calls by dose curve; also: potency is read from the fitted curve at half-maximal effect;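 as to activity change, negative = inhibition: -100% = full effect of reference inhibitor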); conditions: recombinant CYP1A2, luciferin-ME demethylation, luminescence; series mostly up to 57 µM
Chain of Cytochrome P450 1A2 (Homo sapiens) (P05177 whole entry, looked up): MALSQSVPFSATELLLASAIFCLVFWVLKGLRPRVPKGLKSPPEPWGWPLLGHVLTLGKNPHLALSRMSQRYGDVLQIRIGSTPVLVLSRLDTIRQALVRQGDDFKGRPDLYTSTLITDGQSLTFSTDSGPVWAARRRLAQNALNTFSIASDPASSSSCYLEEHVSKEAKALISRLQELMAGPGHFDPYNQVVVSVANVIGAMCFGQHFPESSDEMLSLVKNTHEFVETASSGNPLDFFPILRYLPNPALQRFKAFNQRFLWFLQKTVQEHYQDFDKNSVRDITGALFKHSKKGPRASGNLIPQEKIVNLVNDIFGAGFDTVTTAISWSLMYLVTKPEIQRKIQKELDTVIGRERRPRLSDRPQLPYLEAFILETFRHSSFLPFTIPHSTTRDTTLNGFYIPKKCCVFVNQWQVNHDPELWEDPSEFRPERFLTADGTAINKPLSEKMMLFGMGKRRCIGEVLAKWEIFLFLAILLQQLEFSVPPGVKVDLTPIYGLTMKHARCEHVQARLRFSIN
Outline: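 20nM CYP1A2, 100uM Luciferin-ME (=Km), 100mM KPO4; cpd 10 min RT; +NADPH regen, 60 min RT; stop/detect 20 min; luminescence. Normalized to furafylline 57 uM = full inhibition.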

[4] = NFAT Signaling Pathway (AID 444); conditions: Jurkat NFAT-bla M1, carbachol, beta-lactamase ratio, 5 h; at 7.69 µM (top of the series) unless noted;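 also: carbachol stimulus at about its EC50 of 1 µM final; % is scaled to controls: 0 for no effect and ±100 for the full control effect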
Outline: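 Jurkat cells carrying an NFAT-driven β-lactamase reporter and co-transfected muscarinic M1 receptor were treated with compound plus carbachol (1 uM final, an EC50 level) for 5 h at 37 °C. CCF4 loading followed for 1 h at RT; 460/530 nm ratio gave %activity.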

[5] = Stat Signaling Pathway (AID 446); conditions: ME-180 (cervical carcinoma) SIE beta-lactamase reporter, IL-6 stimulated, 5 h; at 7.69 µM (top of the series) unless noted;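 also: ME-180 cervical cancer cells given 40 pM IL-6 alongside compound; SIE-controlled beta-lactamase reporter measured as 460/530 nm FRET emission ratio; % is scaled to controls: 0 for no effect and ±100 for the full control effect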
Outline: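 Emission at 460 and 530 nm (excitation 405 nm) reports SIE-controlled beta-lactamase in ME-180 cells. Cells received compound with 40 pM IL-6 for 5 hrs at 37 C; data scaled between 300 pM IL-6 and 125 nM JAK-inhibitor controls.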

[6] = target: Glucocorticoid receptor (Homo sapiens) (UniProt P04150); assay: GR-GFP Redistribution (AID 450;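 active = compounds whose dose series gives a full or clear partial fitted curve of increased nuclear translocation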; also: potency is read from the fitted curve at half-maximal effect); conditions: U2OS GR-GFP nuclear translocation, laser cytometry, 2 h
Chain of Glucocorticoid receptor (Homo sapiens) (P04150 whole entry, looked up, the tested form may be a part): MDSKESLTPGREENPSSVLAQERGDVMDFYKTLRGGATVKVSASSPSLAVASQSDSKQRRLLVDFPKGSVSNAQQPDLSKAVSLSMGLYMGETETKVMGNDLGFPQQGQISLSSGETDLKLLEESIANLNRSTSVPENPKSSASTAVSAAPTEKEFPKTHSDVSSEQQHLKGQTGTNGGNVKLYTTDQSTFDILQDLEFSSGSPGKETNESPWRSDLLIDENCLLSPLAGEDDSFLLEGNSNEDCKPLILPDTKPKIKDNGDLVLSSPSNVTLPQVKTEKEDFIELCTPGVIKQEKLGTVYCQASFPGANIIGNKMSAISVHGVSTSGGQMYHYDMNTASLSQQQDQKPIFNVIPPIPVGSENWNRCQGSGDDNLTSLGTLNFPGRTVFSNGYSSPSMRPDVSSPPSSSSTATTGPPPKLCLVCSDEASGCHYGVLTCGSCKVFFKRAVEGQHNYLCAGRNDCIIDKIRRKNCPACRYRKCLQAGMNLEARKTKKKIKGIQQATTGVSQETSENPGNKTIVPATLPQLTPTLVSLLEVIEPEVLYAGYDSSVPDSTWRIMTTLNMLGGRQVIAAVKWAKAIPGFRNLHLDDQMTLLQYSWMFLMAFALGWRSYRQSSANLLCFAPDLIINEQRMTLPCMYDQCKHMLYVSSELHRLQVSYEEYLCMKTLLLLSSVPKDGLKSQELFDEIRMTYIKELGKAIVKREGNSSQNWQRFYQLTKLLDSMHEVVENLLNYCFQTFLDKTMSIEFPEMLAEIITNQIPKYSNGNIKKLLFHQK

[7] = target: Glucocorticoid receptor (Homo sapiens) (UniProt P04150); assay: GR-EFC Redistribution (AID 451; calls by dose curve; also: potency is read from the fitted curve at half-maximal effect); conditions: CHO-K1 GR-EFC translocation, beta-gal luminescence, 2 h
Outline: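 CHO-K1 cells stably expressing nuclear-localized β-gal enzyme acceptor and GR fused C-terminally to the enzyme donor fragment; ligand-driven nuclear translocation restores β-gal by complementation. Compounds titrated up to 46 uM final, 2 h at 37 °C; luminescence read.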

[8] = target: Mitogen-activated protein kinase 10 (Mus musculus) (UniProt Q61831); assay: JNK3 AlphaScreen Assay (AID 530); conditions: JNK3 lysate, c-Jun phosphorylation; series mostly up to 57.1 µM;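 also: kinase came from lysate of stimulated human HepG2 cells; signal reports phosphorylation of biotinylated GST-cJun 1-79 at Ser73 with 10 µM ATP; % is scaled to controls: 0 for no effect and ±100 for the full control effect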
Outline: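 Biotinylated GST-cJun(1-79) served as substrate for JNK3 in HepG2 lysates stimulated with IL-1beta and TNF-alpha. ATP was 10 uM final, pH 7.6. Ser73 phosphorylation was quantified by AlphaScreen (680 nm excitation).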

[9] = target: 3',5'-cyclic-AMP phosphodiesterase 4B (Homo sapiens) (UniProt Q07343); assay: qHTS Assay for Inhibitors of PDE-IV (AID 607; active = well fitted activation curve with a large enough effect in the main read-out, with a control signal flat, not every such curve was filed as active; also: % of control where 0% means no effect); conditions: HEK293 ACTOne CNG channel cells, membrane potential fluorescence; series mostly up to 22.9 µM
Chain of 3',5'-cyclic-AMP phosphodiesterase 4B (Homo sapiens) (Q07343 whole entry, looked up): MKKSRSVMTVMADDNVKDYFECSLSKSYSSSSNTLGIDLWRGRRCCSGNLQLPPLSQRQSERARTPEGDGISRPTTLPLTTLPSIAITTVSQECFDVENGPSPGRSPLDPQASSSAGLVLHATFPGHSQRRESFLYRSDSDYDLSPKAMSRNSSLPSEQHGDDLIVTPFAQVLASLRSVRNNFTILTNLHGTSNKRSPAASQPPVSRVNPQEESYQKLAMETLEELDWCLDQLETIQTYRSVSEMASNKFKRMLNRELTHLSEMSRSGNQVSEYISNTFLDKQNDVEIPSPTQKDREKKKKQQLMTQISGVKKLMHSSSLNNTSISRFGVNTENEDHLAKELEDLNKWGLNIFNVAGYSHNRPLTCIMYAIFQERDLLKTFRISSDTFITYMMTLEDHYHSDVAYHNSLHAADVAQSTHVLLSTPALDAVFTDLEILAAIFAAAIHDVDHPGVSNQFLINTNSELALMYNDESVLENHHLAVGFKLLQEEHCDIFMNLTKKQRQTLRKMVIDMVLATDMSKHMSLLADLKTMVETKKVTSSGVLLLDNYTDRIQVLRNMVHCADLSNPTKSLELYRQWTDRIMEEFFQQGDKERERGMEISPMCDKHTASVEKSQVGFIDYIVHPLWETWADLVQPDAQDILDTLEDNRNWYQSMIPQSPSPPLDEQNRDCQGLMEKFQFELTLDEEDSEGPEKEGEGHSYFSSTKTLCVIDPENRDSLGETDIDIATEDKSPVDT
Outline: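 The readout is membrane depolarisation from a cAMP-sensing CNG channel, detected with a potential dye at ex 535/em 590. Cells were HEK293-derived (endogenous PDE-IV) at 1000 cells/well, titrated up to 22.9 uM final.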

[10] = target: Cytochrome P450 3A4 (Homo sapiens) (UniProt P08684); assay: qHTS Assay for Activators of Cytochrome P450 3A4 (AID 885; active = well fitted curve in the direction sought with a large enough effect; an effect the other way counts as inactive or inconclusive; also: nearly all actives have a fitted effect of over 65% in size); conditions: recombinant CYP3A4, Luciferin-PPXE luminescence, 60 min; series mostly up to 57.1 µM
Chain of Cytochrome P450 3A4 (Homo sapiens) (P08684 whole entry, looked up): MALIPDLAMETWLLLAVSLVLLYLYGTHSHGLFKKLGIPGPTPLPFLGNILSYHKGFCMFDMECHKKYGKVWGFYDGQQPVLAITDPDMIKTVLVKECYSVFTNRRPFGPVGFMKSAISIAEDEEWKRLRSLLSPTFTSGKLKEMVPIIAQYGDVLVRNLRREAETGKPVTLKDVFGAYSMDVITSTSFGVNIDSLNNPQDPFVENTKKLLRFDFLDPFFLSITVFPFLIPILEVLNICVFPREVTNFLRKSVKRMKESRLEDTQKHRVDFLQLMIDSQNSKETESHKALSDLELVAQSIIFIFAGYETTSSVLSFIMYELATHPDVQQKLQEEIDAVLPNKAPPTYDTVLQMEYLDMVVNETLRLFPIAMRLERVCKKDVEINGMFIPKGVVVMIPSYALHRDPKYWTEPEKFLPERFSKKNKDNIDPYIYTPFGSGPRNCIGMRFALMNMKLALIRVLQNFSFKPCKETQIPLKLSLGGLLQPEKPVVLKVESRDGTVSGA
Outline: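 Activators are scored by enhanced luminescence from CYP3A4 conversion of luciferin-PPXE (25uM, equal to KM) to luciferin, after 60 min at RT with an NADPH-regenerating system.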

[11] = qHTS Assay for Lipid Storage Modulators (AID 1519; calls by dose curve); conditions: Drosophila S3 cells, BODIPY lipid droplet/cell ratio, laser cytometry, cells loaded with oleic acid; for activity change, negative = inhibition: at 57.5 µM (top of the series)
Outline: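 Cells seeded at 5,000 per well were treated with compounds over a concentration series and loaded with oleic acid (400 uM, as added). Lipid droplet fluorescence (488 nm excitation, 500-530 nm channel) was read by laser-scanning cytometry and normalized to 20 uM Triacsin C.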

[12] = Primary qHTS for small molecule stabilizers of the endoplasmic reticulum resident proteome: Secreted ER Calcium Modulated Protein (SERCaMP) assay (AID 1508630; active = well fitted curve in the direction sought with a large enough effect; an effect the other way counts as inactive or inconclusive; also: % is scaled to controls: 0 for no effect and ±100 for the full control effect); conditions: SH-SY5Y GLuc-SERCaMP (Gaussia luciferase released on ER calcium loss) secretion, thapsigargin, luminescence; series mostly up to 38.4 µM
Outline: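 The SH-SY5Y reporter protocol was run at 3 concentrations up to 38.3 uM (primary) or 11 concentrations (follow-up): 16 h compound, 100 nM thapsigargin for 4 h, then extracellular luciferase luminescence.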

[13] = target: Cytochrome P450 3A4 (Homo sapiens) (UniProt P08684); assay: qHTS Assay for Inhibitors and Substrates of Cytochrome P450 3A4 (AID 884; active = well fitted curve in the direction sought with a large enough effect; an effect the other way counts as inactive or inconclusive; also: potency is read from the fitted curve at half-maximal effect; nearly all actives have a fitted effect of over 50% in size); conditions: recombinant CYP3A4, Luciferin-PPXE luminescence; series mostly up to 57.1 µM
Outline: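 Luminescent readout of luciferin produced by CYP3A4 (20 nM) dealkylation of Luciferin-PPXE, 25 uM (its KM). NADPH-driven reaction ran 60 min at RT after 10 min compound preincubation; data scaled to 57 uM ketoconazole as 100% inhibition.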

[14] = Confirmation and Secondary Assay for Modulators of Hemoglobin Beta Chain Splicing at IVS2 654 locus (AID 910; active = well fitted curve in the direction sought with a large enough effect; an effect the other way counts as inactive or inconclusive;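 also: per-well total GFP intensity by laser scanning cytometry after 2-day treatment; % of control where 0% means no effect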); conditions: HeLa EGFP-654 splicing reporter, GFP fluorescence, 48 h; series mostly up to 38.3 µM
Outline: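 HeLa cells stably carrying EGFP interrupted by mutant beta-globin IVS2-654 intron (CMV-driven) were treated with compound for 2 days at 37C; corrected splicing was scored as total peak GFP intensity per well (488 nm excitation, 500-520 nm emission).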

[15] = Confirmation and Secondary Assay for Modulators of Hemoglobin Beta Chain Splicing at IVS2 705 locus (AID 930; active = well fitted curve in the direction sought with a large enough effect; an effect the other way counts as inactive or inconclusive;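 also: HeLa cells stably expressing the EGFP-705 splicing reporter; % of control where 0% means no effect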); conditions: HeLa EGFP-705 splicing reporter, GFP fluorescence, 48 h; series mostly up to 38.3 µM
Outline: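 Restored EGFP fluorescence after 2-day compound exposure reports splicing correction in IVS2-705 EGFP reporter HeLa cells; positive control was 500 nM splice-blocking PNA oligo. Signal measured as well total peak GFP intensity (488 nm excitation).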

[16] = target: Cytochrome P450 2C19 (Homo sapiens) (UniProt P33261); assay: qHTS Assay for Inhibitors and Substrates of Cytochrome P450 2C19 (AID 899; active = well fitted curve in the direction sought with a large enough effect; an effect the other way counts as inactive or inconclusive; also: potency is read from the fitted curve at half-maximal effect; nearly all actives have a fitted effect of over 60% in size); conditions: recombinant CYP2C19, luciferin-H EGE luminescence; series mostly up to 57.1 µM
Chain of Cytochrome P450 2C19 (Homo sapiens) (P33261 whole entry, looked up): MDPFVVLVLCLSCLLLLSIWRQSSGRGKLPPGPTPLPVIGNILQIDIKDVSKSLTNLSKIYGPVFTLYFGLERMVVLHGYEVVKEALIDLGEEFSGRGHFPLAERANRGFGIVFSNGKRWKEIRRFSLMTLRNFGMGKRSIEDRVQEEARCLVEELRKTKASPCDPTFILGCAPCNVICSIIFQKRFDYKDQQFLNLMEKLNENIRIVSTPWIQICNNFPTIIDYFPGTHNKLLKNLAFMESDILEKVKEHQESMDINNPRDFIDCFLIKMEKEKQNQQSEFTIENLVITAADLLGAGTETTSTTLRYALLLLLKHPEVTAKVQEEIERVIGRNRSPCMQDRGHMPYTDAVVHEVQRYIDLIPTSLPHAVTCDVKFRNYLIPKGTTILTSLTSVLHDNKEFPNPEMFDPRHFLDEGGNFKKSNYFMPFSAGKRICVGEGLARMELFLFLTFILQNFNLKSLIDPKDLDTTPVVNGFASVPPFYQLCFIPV
Outline: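 Human CYP2C19 (5nM) with Luciferin-H EGE at 10uM (its KM) in 50mM KPO4 was preincubated with compound for 10 min at 37C. NADPH regeneration started a 60 min 37C reaction. Luciferin was read by luminescence, normalized to 57uM ketoconazole.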

[17] = measured here: cell count channel max response
[18] = measured here: lipid channel max response

Row | Structure (SMILES) | Potency [1] | activity change, negative = inhibition [2] | Potency [3] | activity change, negative = inhibition [4] | activity, negative = inhibition [5] | Potency [6] | Potency [7] | outcome [8] | Potency [9] | Potency [10] | activity change, negative = inhibition [11] | max response [11, 17] | max response [11, 18] | Potency [12] | Potency [13] | outcome [14] | outcome [15] | Potency [16]
1 | Cc1nc2cnc(Oc3cccc(Cl)c3)nc2n(CCC#N)c1=O | > 11.4 µM (inactive) | -16% (inactive) | 15.8 µM (active) | 1.8% (inactive) | -7.79% (inactive) | > 9.22 µM (inactive) | > 46 µM (inactive) | inactive | inactive | inactive | 3.95% (inactive) | 19.7% | 26.1% | inactive | – | – | – | –
2 | CC(C)NC(=O)N1CC[C@@]2(CCCN(S(C)(=O)=O)C2)C1 | > 11.4 µM (inactive) | -5.61% (inactive) | inactive | 0.961% (inactive) | -2.56% (inactive) | – | > 46 µM (inactive) | inactive | – | – | 0.109% (inactive) | 4.25% | 3.89% | inactive | – | – | – | –
3 | c1ccc2c(-n3ccnc3)nc(-c3ccoc3)nc2c1 | > 11.4 µM (inactive) | -13.9% (inactive) | 0.501 µM (active) | 3.28% (inactive) | 7.69% (inactive) | > 46 µM (inactive) | > 46 µM (inactive) | inactive | – | inactive | 9.53% (inactive) | 10.7% | 22.4% | inactive | 0.199 µM (active) | inactive | inactive | –
4 | c1ccc(CNc2ccnc(-c3ccoc3)n2)cc1 | > 11.4 µM (inactive) | -4.42% (inactive) | 2.51 µM (active) | 4.39% (inactive) | 10.2% (inactive) | > 46 µM (inactive) | – | inactive | – | inactive | 9.38% (inactive) | 7.25% | 15% | inactive | – | inactive | inactive | 3.98 µM (active)
5 | COc1cccc(Nc2ncc3nc(-c4cn(C)c5ccccc45)c(=O)n(CCC#N)c3n2)c1 | > 11.4 µM (inactive) | -25.6% (inactive) | 20 µM (active) | -5.99% (inactive) | -9.25% (inactive) | > 9.22 µM (inactive) | > 46 µM (inactive) | inactive | inactive | inactive | 2.44% (inactive) | 27% | 27.4% | inactive | – | – | – | –
6 | Cc1noc(C)c1-c1cc(Nc2ccc(F)cc2)ncn1 | > 11.4 µM (inactive) | -7.8% (inactive) | 0.501 µM (active) | -15.1% (inactive) | 3.16% (inactive) | > 46 µM (inactive) | > 46 µM (inactive) | – | inactive | inactive | 8.49% (inactive) | 3.61% | 10.9% | inactive | – | inactive | inactive | –
